Compound activity deposited in PubChem by National Center for Advancing Translational Sciences (NCATS).
Shown are actives, neighbours in structure and some others; about 1.1% of the full set was active somewhere.
NPSR antag = antagonists of human neuropeptide S receptor cAMP signaling; Q6W5P4; 220,000 compounds, 1% hits; CHO-NPSR cells, cAMP TR-FRET, antagonist mode; Potency, µM (doses to about 38.3 µM), actives largely listed as inhibitors; further: nearly all actives have a fitted effect of over 50% in size
HTT aggregate = mutant huntingtin aggregation inhibition | PC12 HttQ103-GFP aggregates, Acumen cytometry, 40 h | Potency, µM (series often up to 46.1 µM), hits mostly inhibitors | 220,000 compounds, 1.1% hits; further: nearly all actives have a fitted effect of over 60% in size
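Compounds (qHTS titration) were added to PC12 cells expressing an ecdysone-driven HTT exon 1 Q103–GFP fusion after induction with 100 nM tebufenozide. Aggregate formation was measured as GFP objects in cell lysates.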
AT treatment = candidate therapy for ataxia-telangiectasia; F2112 A-T fibroblasts, KAP-1 phosphorylation AlphaLISA; neocarzinostatin DNA damage 30 min before lysis; Potency, µM (titrated, usually from 57.5 µM), usual class: activators; 320,000 compounds, 0.19% hits; further: nearly all actives have a fitted effect of over 45% in size
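ATM-like activity read as KAP-1 phosphorylation via AlphaLISA donor/acceptor antibody pairs after lysis and 6 hr at 25C. Cells were ATM-null patient fibroblasts (F2112, hTERT), dosed 60 min, then exposed to the DSB inducer NCS for 30 min.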
HTT cytoprotect = protects HTT-Q103 PC12 cells, measured by ATP; AID 1471; Potency, µM (doses to about 56.4 µM), actives largely listed as activators; 230,000 compounds, 0.14% hits; PC12 HTT-Q103 induced, cytoprotection, ATP luminescence, 40 h; further: nearly all actives have a fitted effect of over 45% in size
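Stable PC12 Q103-GFP cells in serum-supplemented, phenol red-free DMEM; induction by tebufenozide at 100 nM final; compound dose series; cell viability quantified luminescently from ATP.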
mIDH1 inhibitor = blocks human mutant IDH1 R132H enzyme; IDH1-R132H enzyme, NADPH consumption, diaphorase/resazurin fluorescence; Potency, µM (highest dose often 76.6 µM), actives largely listed as inhibitors; 390,000 compounds, 0.093% hits; further: nearly all actives have a fitted effect of over 65% in size
Target sequence (O75874 whole entry R132H, stated change not applied): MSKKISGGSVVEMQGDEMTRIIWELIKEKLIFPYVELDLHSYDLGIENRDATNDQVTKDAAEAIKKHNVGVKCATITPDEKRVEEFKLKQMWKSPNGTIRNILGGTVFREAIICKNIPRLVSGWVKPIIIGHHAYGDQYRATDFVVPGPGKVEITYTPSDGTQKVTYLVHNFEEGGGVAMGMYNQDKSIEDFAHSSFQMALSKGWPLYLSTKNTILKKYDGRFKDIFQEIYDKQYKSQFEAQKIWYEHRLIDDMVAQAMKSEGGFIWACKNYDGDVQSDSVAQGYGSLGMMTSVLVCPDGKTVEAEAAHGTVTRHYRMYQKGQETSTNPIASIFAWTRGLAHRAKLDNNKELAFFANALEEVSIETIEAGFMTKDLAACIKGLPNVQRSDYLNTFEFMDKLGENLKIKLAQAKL
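IDH1-R132H (0.5 ug/mL) preincubated 30 min with compound, then NADPH (0.016 mM) and alpha-KG (2 mM) added; 80 min at RT, pH 7.5. Remaining NADPH coupled via diaphorase/resazurin to fluorescence (540/590 nm); concentration-response curves normalized to no-enzyme control.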
Each line names hits and unclear results; the compound was inactive in the other large screens. The call rests on the fitted dose curve; in most records, active means well fitted curve in the direction sought with a large enough effect; inconclusive means small, poorly fitted or top-dose-only effect, or another doubt; inactive means no such curve, though single readings can be large; an effect the other way counts as inactive or inconclusive.

O=C(c1ccccc1)N1CCC(c2nc(-c3ccc(S(=O)(=O)NCC4CCCO4)cc3)no2)CC1 (configuration not stated)	HTT aggregate 6.31µM
NC(=O)c1ncn([C@@H]2O[C@@H](CO)[C@@H](O)[C@H]2O)c1O	none (no result: NPSR antag, HTT aggregate, AT treatment, mIDH1 inhibitor)
COc1ccccc1CNC(=O)c1cn(C)c2ccc(S(=O)(=O)N(C)C3CCCCC3)cc2c1=O	none (no result: NPSR antag, HTT aggregate, AT treatment, HTT cytoprotect)
COC(=O)c1c(NC(=O)c2cccnc2)sc(C(=O)N(C)C)c1C	HTT cytoprotect 1.26µM
COCCCNCCCOc1ccc(Cl)cc1C(C)(C)C	HTT aggregate 7.94µM (no result: HTT cytoprotect)
COC(=O)C1=C(C)NC(C)=C(C(=O)OCCN(C)Cc2ccccc2)C1c1cccc([N+](=O)[O-])c1 (configuration not stated)	NPSR antag 10µM
CN(C)CCCO[C@H]1C([C@H](O)CO)O[C@@H]2OC(C)(C)O[C@@H]21 (some centres not stated)	none (no result: HTT aggregate, AT treatment, HTT cytoprotect, mIDH1 inhibitor)
COc1ccccc1-c1nnc(SC(C(=O)c2c[nH]c3ccccc23)c2ccccc2)n1C (configuration not stated)	NPSR antag inconclusive, HTT aggregate 2.8µM, HTT cytoprotect 4.5µM
C=CCOc1c(Cl)cc(CNc2ccc(N(C)C)cc2)cc1OC	NPSR antag 5.01µM, HTT cytoprotect inconclusive
CCS(=O)(=O)N1CCCc2cc(C(=O)Nc3cc([N+](=O)[O-])ccc3C)ccc21	none (no result: NPSR antag, HTT aggregate, AT treatment, HTT cytoprotect)
CC(C)Nc1nc(-c2ccccn2)nc(-c2ccccc2)c1C#N	HTT aggregate 3.55µM
O=C1OC(O)C(C(Cl)Cl)=C1Cl (configuration not stated)	none (no result: NPSR antag, HTT aggregate, AT treatment, mIDH1 inhibitor)
CCc1cccc(CC)c1N(COC)C(=O)Cn1nnc2ccccc21	none
O=C(Cc1ccccc1Cl)Nc1cccc(S(=O)(=O)N2CCCCCC2)c1	none (no result: NPSR antag, HTT aggregate, HTT cytoprotect)
CC1(C)CC(=O)C2=C(C1)N(c1cccnc1)C(N)=C(C#N)C2c1cccs1 (configuration not stated)	none (no result: HTT cytoprotect)
COc1ccc(CCNC(=O)c2c(C)nc3ccccn23)cc1	none
CCCc1cc(C(=O)N2CCN(C(c3ccccc3)c3ccccc3)CC2)no1	NPSR antag inconclusive, HTT aggregate 22µM
O=C(c1cccc(S(=O)(=O)N2CCCC2)c1)c1cccc(S(=O)(=O)N2CCCC2)c1	HTT aggregate 11.2µM
CCC(C)(C)c1ccc(OCCCC[n+]2ccc(C)cc2)c(C(C)(C)CC)c1	NPSR antag inconclusive, HTT aggregate 17.8µM
CC1C(=O)N2CCCc3cc(S(=O)(=O)Nc4ccc(Br)cc4F)cc1c32 (configuration not stated)	none (no result: NPSR antag, HTT aggregate, AT treatment, HTT cytoprotect)
COc1cc2c(cc1O)CCN[C@@]21CS[C@H]2c3c(OC(C)=O)c(C)c4c(c3C(COC1=O)N1C2C2c3c(cc(C)c(OC)c3O)CC([C@@H]1O)N2C)OCO4 (some centres not stated)	HTT aggregate 0.0025µM (no result: NPSR antag, AT treatment, mIDH1 inhibitor)
CCc1c(C)nc2ccc(Br)cc2c1SCCC#N	HTT aggregate 7.94µM
CCN(C(=O)CC(C)C)c1nnc(Cn2nnc3ccccc32)s1	HTT cytoprotect 0.89µM
Nc1cc(C(=O)O)c(N)c2c1C(=O)c1ccccc1C2=O	NPSR antag 3.16µM
CO/N=C(/C(=O)N[C@@H]1C(=O)N2C(C(=O)O)=C(CSC(=O)c3ccco3)CSC12)c1csc(N)n1 (some centres not stated)	none (no result: NPSR antag, AT treatment, mIDH1 inhibitor)
CCCC(Oc1ccc(Br)cc1)c1nc2c3cc(OC)c(OC)cc3nc(=S)n2[nH]1 (configuration not stated)	HTT aggregate inconclusive, HTT cytoprotect inconclusive
COc1ccccc1-c1nc2c(c(SCC(=O)Nc3ccc(C)c(C)c3)n1)Cc1c(CO)cnc(C)c1O2	none (no result: NPSR antag, HTT aggregate, AT treatment, HTT cytoprotect)
CN(C(=O)c1cc(C(=O)N(C)c2ccccc2)cc([N+](=O)[O-])c1)c1ccccc1	AT treatment 39.8µM (no result: NPSR antag, HTT aggregate, HTT cytoprotect)
Cc1c(C(=O)N2CCC(C)CC2)sc2ncnc(N(C)c3ccccc3)c12	HTT aggregate 20µM
COc1ccc(-c2n(CC(=O)OC3CC(C)CCC3C(C)C)c3ccccc3[n+]2C)cc1 (configuration not stated)	none
Cc1ccc(S/C=C\C(=O)c2ccccc2)cc1	NPSR antag 13µM (no result: AT treatment)
Cc1oc2ncn(CC(C)C)c(=O)c2c1C(=O)NC(C)c1ccccc1 (configuration not stated)	none (no result: NPSR antag, HTT aggregate, AT treatment, HTT cytoprotect)
CC(=O)NC(c1ccco1)c1ccc2cccnc2c1O (configuration not stated)	HTT aggregate 3.55µM
O=C(CCc1ccc(O)cc1)c1c(O)cc(O)cc1O	AT treatment 28.2µM
